Screening data deposited in PubChem BioAssay by several laboratories.
Sampled rows, rich in hits. Any-hit rate of the full collection: about 1%.
LANA DNA inh – inhibitors of KSHV LANA C-terminal domain DNA binding. 340,000 compounds, 0.078% hits. inhibition, % at 9 µM. MBP-C-LANA/FAM-LBS DNA binding, fluorescence polarization;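 active means highest replicate inhibition at or above 60% at 9 µM, even if other replicates fall short; inactive means all replicates below 60% inhibition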;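 further: 0% = neutral control wells and 100% = 4 µM acridine orange control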
Keap1-Nrf2 PPI – Keap1-Nrf2 (human) interaction inhibition | Keap1 Kelch-Nrf2 peptide fluorescence polarization, 1536-well | inhibition, % at 9.4 µM | 340,000 compounds, 0.15% hits; in the data active means inhibition above about 12%;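 further: human Keap1 Kelch domain with fluorescein labeled Nrf2 9mer peptide probe; 0% = neutral control wells and 100% = peptide positive control; higher means more block of Keap1 binding to Nrf2 peptide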
Target sequence (Q14145 whole entry, looked up, the tested form may be a part): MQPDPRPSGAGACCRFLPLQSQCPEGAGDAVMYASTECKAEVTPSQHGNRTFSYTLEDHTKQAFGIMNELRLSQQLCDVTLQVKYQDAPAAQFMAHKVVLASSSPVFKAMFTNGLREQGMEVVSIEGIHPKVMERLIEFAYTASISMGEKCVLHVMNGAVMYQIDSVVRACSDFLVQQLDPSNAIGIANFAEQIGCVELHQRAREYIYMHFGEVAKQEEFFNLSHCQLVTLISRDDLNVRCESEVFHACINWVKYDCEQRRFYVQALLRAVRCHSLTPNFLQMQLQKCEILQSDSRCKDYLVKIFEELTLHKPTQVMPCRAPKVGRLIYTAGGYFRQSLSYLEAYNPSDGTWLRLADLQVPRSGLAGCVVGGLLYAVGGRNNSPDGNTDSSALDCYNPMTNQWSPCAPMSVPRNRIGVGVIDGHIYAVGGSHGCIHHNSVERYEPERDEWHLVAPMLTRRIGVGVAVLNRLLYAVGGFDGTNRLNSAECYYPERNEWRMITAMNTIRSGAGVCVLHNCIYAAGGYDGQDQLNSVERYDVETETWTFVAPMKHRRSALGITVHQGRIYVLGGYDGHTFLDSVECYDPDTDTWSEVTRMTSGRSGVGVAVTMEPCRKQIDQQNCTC
cardiac RTF act – cardiac RTF calcium sensitization. 340,000 compounds, 0.24% hits. activation, % at 7.2 µM. IANBD-labeled TnC RTF fluorescence at EC20 calcium; 0% EC20 calcium, 100% full calcium;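 active means activation above the mean over all tested compounds plus 3 SD, cut at about 30% in these data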;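 further: rise in fluorescence read as greater calcium sensitivity of cardiac thin filaments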
LANA-H2A inh – blocks KSHV LANA binding to histone H2A/H2B | inhibition, % (concentration not given with the values) | cell-free LANA-H2A/H2B peptide, fluorescence polarization | Q9QR71 | 320,000 compounds, 0.6% hits; in the data active means inhibition mostly above about 10%, no sharp cut-off; inactive means mostly below about 6.7%
RTF Ca sens inh – cardiac RTF calcium desensitization; inhibition, % at 7.15 µM; IANBD-labeled cardiac RTF, Ca2+ fluorescence; P19429+P45379; 340,000 compounds, 0.12% hits;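 active means inhibition above the mean inhibition of all tested compounds plus 3 SD, cut at about 17% in these data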;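 further: assay run at fixed EC70 calcium of 1.6 mM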
Active calls of the source: *; i = inactive; ? = inconclusive; . = no result shown; + = active, no number.

SMILES	LANA DNA inh	Keap1-Nrf2 PPI	cardiac RTF act	LANA-H2A inh	RTF Ca sens inh
CC(C)N(C(=O)CSc1nnc(CN2CCCCCC2=O)n1-c1ccccn1)C(C)C	0	-4	9	-4	7
CN(C)C=Nc1c(Br)cc(Br)c2nonc12	-8	-40	32*	-10	-56
C=CCC[C@@H](Cc1ccc(F)cc1)C(=O)OC[C@@H](Cc1c[nH]c2ccccc12)NC(=O)[C@@H](CC=C)CC(=O)N(CCO)Cc1ccccc1	-1	-5	-4	+	-10
O=C(OCC(=O)N1CCN(S(=O)(=O)c2ccccc2)CC1)C1CCC1	0	0	7	5	1
O=C(CNC(=O)c1ccc(F)cc1)N/N=C/c1cc(Br)ccc1OC(=O)/C=C/c1ccco1	-2	-5	3	0	-14
CN(C)c1ccc(/C=C/C(=O)c2cccc(Br)c2)cc1	-4	-38	135*	-24	-306
O=S(=O)(NC(=S)NC1CCCCC1)c1ccccc1	17	-4	0	10*	-2
O=C(O)c1ccc(N2C(=O)CC(N3C(=O)/C(=C/c4ccc(Cl)cc4)SC3=S)C2=O)cc1 (stereo not given)	1	0	-1	13	6
O=[N+]([O-])c1cccnc1Oc1ccc(F)cc1F	1	-2	4	5	-3
Cc1cc(NC(=O)C2CCN(S(=O)(=O)Cc3ccccc3)CC2)ccc1-n1cnnn1	-2	1	3	43*	-4
NNC(=O)CCc1nc2ccc(O)cc2[nH]1	0	-2	6	13*	-4
CCOc1cc(C(=O)N=c2sccn2C)ccc1OC(F)F	1	0	0	20*	-1
O=C1C(=Cc2ccc(Br)o2)C(=O)c2ccccc21	106*	?	-36	-3	33*
O=C1C=CC(=O)c2c(O)c(CO)c(CO)c(O)c21	31	9	-32	.	36*
CCC(CC)C(=O)NCc1ccc2c(c1)cc(C)n2C	1	1	-1	3	-8
O=c1cc(OCc2ccccc2)cc[nH]1	1	0	-3	-8	-2
Cc1ccc(C(=O)CCC(=O)OCC(=O)N2CCN(S(=O)(=O)c3ccc(C)cc3C)CC2)cc1	-2	-6	-6	.	1
Cc1c(CC(=O)O)c(=O)oc2cc(OCc3ccc(Cl)cc3)ccc12	-1	-2	-2	44*	-1
O=C(N/C(=C/c1ccc([N+](=O)[O-])cc1)C(=O)N1CCOCC1)c1ccco1	-2	-3	-1	14*	-10
Cc1cc(C(=O)Nc2c(C)nn(Cc3ccc(F)cc3)c2C)on1	-1	-2	7	1	3
COc1ccc(/C=C2\SC(=O)N(CCC(=O)N3CCN(C)CC3)C2=O)cc1	0	-5	54*	2	-3
C/C(=N\NC(=O)c1c(Cl)cnn1C)c1cccnc1	2	4	-3	.	-4
CCOC(=O)C1CCNC(=O)C1=O (stereo not given)	0	-3	2	.	-5
COc1ccc(CC(=O)NNS(=O)(=O)c2cccc([N+](=O)[O-])c2)cc1OC	1	-2	1	-2	-10
CCN1CCN(Cc2c(O)ccc3c2O/C(=C\C=C\c2ccccc2OC)C3=O)CC1	1	-139	166*	-43	-150
SMILES	LANA DNA inh	Keap1-Nrf2 PPI	cardiac RTF act	LANA-H2A inh	RTF Ca sens inh
CCN(CC(=O)Nc1ccc(N2CCOCC2)cc1)C(=O)COc1ccccc1OC	0	-4	0	10*	-7
COc1cc(CN(C)c2ncnc3sccc23)ccc1OC(F)F	0	-7	-1	16*	7
O=C(NC(=S)N1CCOCC1)c1cn(-c2ccccc2)nc1-c1ccccc1	7	-4	-3	9	-6
COc1cc(C(=O)Nc2nnc(CC(=O)N3CCOCC3)s2)cc(OC)c1OC	0	-1	1	17*	-1
CN(/N=C/c1ccc(N(C)C)cc1)C1=NS(=O)(=O)c2ccccc21	-1	-6	61*	-4	-12
CC(Sc1nnc(C2CC2)n1C1CC1)C(=O)Nc1cccc(S(=O)(=O)N(C)C)c1 (stereo not given)	-1	-1	-3	+	-3
O=C(Nc1cccc(Cl)c1)C1=CC=CN2CCS(=O)(=O)N=C12	-1	-1	2	-6	8
COc1ccc(C2C(C(=O)c3cccs3)=C(O)C(=O)N2c2nnc(C)s2)cc1OC (stereo not given)	42	?	80*	11	-71
COCCNC(=O)C(=O)NNC(=O)COc1ccc(OC)cc1	-2	-8	1	20*	-6
C=CCc1ccccc1OCC(O)CN1C(=O)c2ccccc2C1=O (stereo not given)	1	-6	3	13*	-2
CC(=O)OCC(=O)C1(O)CCC2C3CCC4C(OC(C)=O)C(=O)CCC4(C)C3C(=O)CC21C (stereo not given)	7	5	-4	.	-18
CCOc1ccccc1OCCOc1ccc(F)cc1	0	-1	-1	26*	-6
O=C(C[C@H]1C/C=C\CC[C@H](Cc2ccc(F)cc2)C(=O)O[C@@H](c2ccccc2)CNC1=O)N[C@@H](CO)Cc1ccccc1	2	6	1	-7	-5
Cc1cnc(NC(=O)C2CC(=O)N(c3ccc4c(c3)OCCO4)C2)s1 (stereo not given)	4	2	-5	4	9
COC(=O)C1=C(NC(=O)COc2ccc(Cl)cc2Cl)CCS1	0	-3	-4	5	-28
O=C(c1ccc2ncsc2c1)N1CCN(c2cccc(C(F)(F)F)c2)CC1	-1	0	-10	.	14
COc1cc2ccccc2cc1C(=O)Nc1nccs1	1	-4	8	20*	-1
Fc1ccc(C2=CC(c3cccs3)n3nnnc3N2)cc1 (stereo not given)	9	1	3	0	-5
O=C1CC(=O)N(Cc2cccs2)C(=O)N1	-2	-25	5	2	-2
CN1CCN(CCNC(=O)Nc2ccccc2C(F)(F)F)CC1	-1	-5	-3	17*	8
CCCN1CC=C2C(C#N)=C(N)C(C#N)(C#N)C(c3cccc(OC)c3OC)C2C1 (stereo not given)	28	3	53*	17*	-57
O=C(O)c1c(Cl)cccc1Cl	-1	-1	-4	+	-2
CCO[C@@H]1OC(C(=O)N2CCN(Cc3ccc4c(c3)OCO4)CC2)=C[C@H](c2csc3ccccc23)[C@H]1CCCO	-1	-5	1	14*	5
Cc1c(N2C(=O)/C(=C3\C(=O)N(CC(=O)O)c4ccccc43)SC2=S)c(=O)n(-c2ccccc2)n1C	0	-10	-1	22*	-1
COc1ccc(/C=C\C(=O)O[C@@H]2C(O)C(O[C@@H]3OC(C)[C@H](O[C@@H]4OCC(O[C@H]5O[C@H](CO)[C@@H](O)C(O)C5O)C(O)C4O)C(O)C3O)[C@H](OC(=O)[C@]34CCC(C)(C)C[C@@H]3C3=CCC5[C@@]6(C)CC(O)C(O[C@@H]7OC(CO)C(O)[C@H](O)[C@H]7O)[C@@](C)(C(=O)O)C6CC[C@@]5(C)[C@]3(CO)CC4)O[C@H]2C)cc1 (stereo not given in full)	-1	6	-1	-1	-12
CCN(CC)c1ccc(/C=C/C(=O)C2C(=O)C=C(C)OC2=O)cc1 (stereo not given)	-31	-155	128*	-10	-122
